From PubChem
A selection: hits, their analogues and other compounds. The true share with any hit is near 1%.
FEN1 inh: blocks human flap endonuclease 1; P39748; Recombinant FEN1 flap cleavage, fluorescence, 15 min; Potency, µM (top dose mostly 114 µM), inactives show top-dose activity change, negative = inhibition, hits mostly inhibitors; 390,000 tested, 0.35% active; further: on the % scale 0 is the no-effect control and ±100 the full control effect; nearly all actives have a fitted effect of over 65% in size
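Nuclease activity of 10 nM FEN1 was measured after 15 min of room-temperature exposure to titrated compounds, by adding 50 nM flap substrate and reading plates at 0 and 15 min.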
RECQ1 helicase: blocks DNA unwinding by human RECQ1. RECQ1 DNA unwinding, red fluorescence kinetic read. Potency, µM (series often up to 57.3 µM), for the others: at the top dose activity, negative = inhibition, actives largely listed as inhibitors. 240,000 tested, 0.54% active;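 further: plate controls were vehicle for no effect and no enzyme for full effect; nearly all actives have a fitted effect of over 30% in size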
Target sequence (P46063 whole entry, looked up): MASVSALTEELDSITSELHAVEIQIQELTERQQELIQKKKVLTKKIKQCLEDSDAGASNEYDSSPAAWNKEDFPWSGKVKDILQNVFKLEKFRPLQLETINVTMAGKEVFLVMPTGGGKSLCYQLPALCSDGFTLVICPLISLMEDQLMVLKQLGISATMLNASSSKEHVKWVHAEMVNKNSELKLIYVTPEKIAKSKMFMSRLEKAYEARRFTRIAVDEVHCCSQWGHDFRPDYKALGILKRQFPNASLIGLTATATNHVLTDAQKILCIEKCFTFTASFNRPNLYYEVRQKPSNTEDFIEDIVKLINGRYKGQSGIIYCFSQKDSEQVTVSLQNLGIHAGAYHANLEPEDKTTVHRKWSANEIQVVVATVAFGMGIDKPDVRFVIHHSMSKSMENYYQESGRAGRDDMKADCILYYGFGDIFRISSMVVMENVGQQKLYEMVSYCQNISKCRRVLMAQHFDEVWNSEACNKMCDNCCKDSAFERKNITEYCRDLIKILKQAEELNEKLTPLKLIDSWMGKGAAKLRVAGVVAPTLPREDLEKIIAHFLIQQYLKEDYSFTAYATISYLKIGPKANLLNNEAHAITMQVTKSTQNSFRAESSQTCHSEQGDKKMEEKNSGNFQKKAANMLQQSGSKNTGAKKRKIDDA
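RECQ1T1 50 nM; forked duplex (20 bp + 30-nt ss tails) 200 nM, ATP 2 mM final; pH 8.0, 2 mM MgCl2, 2.5 ug/ml poly(dI-dC); 15 min compound preincubation; discontinuous kinetic read over 2 h at RT.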
L3MBTL1 inh-1: inhibitors of human L3MBTL1; 230,000 tested, 0.66% active; AlphaScreen L3MBTL1–H3K9me1 peptide binding; AID 485360; Q9Y468; Potency, µM (highest dose often 57.1 µM), for inactives: at the top dose activity, negative = inhibition, most hits filed as inhibitors; further: on the % scale 0 is the no-effect control and ±100 the full control effect; nearly all actives have a fitted effect of over 60% in size
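L3MBTL1 (50 nM) pre-complexed 30 min with biotinylated H3(1-15)K9me1 peptide (75 nM), then compounds added for 30 min at room temperature; AlphaScreen streptavidin donor/nickel chelate acceptor beads (10 ug/mL final) read after 30 min dark incubation.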
BLM inh: blocks DNA unwinding by human BLM helicase | recombinant BLM DNA unwinding, fluorescence dequenching | Potency, µM (highest dose often 56.1 µM), inactives show at the highest dose activity change, negative = inhibition, actives largely listed as inhibitors | P54132 | 350,000 tested, 0.2% active;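 further: plate controls were vehicle for no effect and no enzyme for full effect; nearly all actives have a fitted effect of over 35% in size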
WRN inhibitor: WRN helicase (human) inhibition; 360,000 tested, 0.46% active; AID 651768; WRN helicase unwinding, fluorescent forked duplex, kinetic; Potency, µM (highest dose often 114 µM), for inactives: at the top dose activity change, negative = inhibition, usual class: inhibitors; Q14191; further: on the % scale 0 is the no-effect control and ±100 the full control effect; nearly all actives have a fitted effect of over 55% in size
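Kinetic red-fluorescence monitoring (525/598 nm) tracks WRN helicase activity after 100 nM fluorophore-quencher forked duplex and 2 mM ATP are added to 20 nM enzyme pretreated 15 min at room temperature with compound.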
APEX1 inh: APE1 (human) endonuclease inhibition | P27695 | recombinant APE1, TAMRA/BHQ-2 abasic DNA cleavage fluorescence | Potency, µM (series often up to 65.8 µM), for inactives: at the top dose activity change, negative = inhibition, hits mostly inhibitors | 350,000 tested, 0.35% active;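 further: plate controls were vehicle for no effect and reference inhibitor for full effect; nearly all actives have a fitted effect of over 55% in size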
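APE1 at 0.75 nM preincubated 15 min at room temperature with compound. Reaction then started with 50 nM double-stranded THF-abasic substrate labelled with TAMRA/BHQ-2, and 525/598 nm fluorescence read kinetically. Activity taken as third-minus-first read difference, normalized to DMSO and NSC13755 controls.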
L3MBTL1 inh-2: blocks human L3MBTL1 methyl-lysine binding. shares compounds with L3MBTL1 inh-1. L3MBTL1 methyl-lysine binding inhibition, biochemical qHTS. 500 tested, 91% active. AID 540279. Potency, µM, usual class: inhibitors; further: nearly all actives have a fitted effect of over 70% in size
L3MBTL1 ctr: counter-screen for L3MBTL1 inhibitors: AlphaScreen signal interference; AlphaScreen counterscreen, signal inhibition; shares compounds with L3MBTL1 inh-1; Potency, µM (titrated, usually from 57.1 µM), for the others: at the highest dose activity change, negative = inhibition, usual class: inhibitors; AID 602224; 500 tested, under 10 active; further: 0% is about no effect
* hit, by the source's call; i = inactive; ? = inconclusive; . = no result given; [ ] = another dose, or the depositor's remark. The call rests on the fitted dose curve; in most records, active means well fitted curve in the direction sought with a large enough effect; inconclusive means small, poorly fitted or top-dose-only effect, or another doubt; inactive means no such curve, though single readings can be large; an effect the other way counts as inactive or inconclusive. Potency means the concentration at half of the fitted maximal effect.

SMILES	FEN1 inh	RECQ1 helicase	L3MBTL1 inh-1	BLM inh	WRN inhibitor	APEX1 inh	L3MBTL1 inh-2	L3MBTL1 ctr
CCn1cc(C(=O)NCCC(=O)OC)c(=O)c2cc3c(cc21)OCO3	17.7%	.	.	-1.2%	-7.9%	-3.7%	.	.
Cc1ccc(C(C)C)cc1OCCCCN1CCCC1	10.4%	5.4%	28.2µM*	3.8%	2.7%	?	18.9*	6.1%
Cc1ccc(CC2(c3ccccc3)NC(=O)NC2=O)cc1 (stereo not given)	-5.0%	.	.	.	4.9%	.	.	.
CC(=O)c1ccccc1Oc1cc(NN2CCCCC2)c([N+](=O)[O-])cc1[N+](=O)[O-]	0.2%	.	20µM*	-4.0%	-0.8%[11.6 µM]	-24.4%	26.7*	?
C[C@@H](Oc1ccc(Oc2cnc3ccc(Cl)cc3n2)cc1)C(=O)O	.	-0.5%	.	.	.	-4.1%	.	.
O=C(c1ncc[nH]1)c1ccco1	-1.2%	i	3.0%	-6.9%	-0.2%	-0.9%	.	.
CC(CNc1ccccc1O)C(=O)O (stereo not given)	-2.5%	-13.4%	28.2µM*	1.3%	-26.1%	?	10.6*	0.2%
Cc1ccc(S(=O)(=O)N2CCN(C(=O)/C=C/c3ccco3)CC2)cc1	6.4%	5.4%	28.2µM*	-9.3%	-31.8%	3.4%	26.7*	-0.5%
CCOc1ccc(OCCCC(=O)N2CCN(S(=O)(=O)c3ccc(Cl)cc3)CC2)cc1	3.8%	.	31.6µM*	.	3.2%	1.7%	26.7*	-0.2%
O=c1c2c(nc3n1CCCCC3)sc1c(O)c(Br)ccc12	-16.4%	-7.1%	.	-8.5%	-11.3%	-3.3%	.	.
O=C(c1ccccc1O)N1CCOCC1	3.3%	7.1%	3.7%	-2.4%	-3.5%	-1.4%	.	.
CC(C)S(=O)(=O)C1=NSC2=NC(=O)/C(=C\c3ccc(-c4cccc(C(=O)O)c4)o3)C(=N)N21	22.4µM*	8.5%	12.6µM*	-3.9%	?	-4.2%	3.77*	-19.2%
O=C(CCN1C(=O)/C(=C/C=C/c2ccccc2)SC1=S)Nc1ccccn1	0.3%	-6.0%	.	0.8%	-8.9%	35.9%	.	.
Cc1ccc(S(=O)(=O)N2CCN(c3nc(-c4ccnnc4)nc4ccccc34)CC2)cc1	11.3%	.	.	.	.	.	.	.
CCCc1c(C(=O)N/N=C(\C)c2ccccn2)nnn1-c1nonc1N	.	.	.	.	5.5%	.	.	.
CC(C)(CS(=O)(=O)[O-])NC(=O)CC[N+](C)(C)CCO	39.8µM*	1.41µM*	3.55µM*	14.1µM*	7.94µM*	6.31µM*	1.19*	-1.2%
Cc1cccc(NCc2ccc(O)c3ncccc23)c1C	?	12.9%	25.1µM*	-6.0%	?	-2.5%	9.47*	6.1%
C=CCN1C(=O)/C(=C\c2ccc(OC(=O)c3ccco3)c(OC)c2)SC1=S	9.1%	-9.5%	.	-13.1%	-3.8%	3.1%	.	.
CCn1c(C)cc(/C=C2/NC(=O)N(CC(=O)Nc3cccc(C)c3)C2=O)c1C	-15.3%	i	0.6%	-0.9%	-1.9%	-1.7%	.	.
O=C(C(=O)N1CCN(C/C=C/c2ccccc2)CC1)c1ccccc1	.	.	.	.	-11.5%	.	.	.
CCOC(=O)c1c(-c2ccco2)csc1NC(=O)COC(=O)c1cnc(C)cn1	-14.0%	.	31.6µM*	.	-29.8%	-44.7%	23.8*	-0.2%
Cc1ccccc1NC(=O)CSc1nnc(-c2ccco2)n1N	-0.9%	.	-6.9%	.	-11.8%	-14.6%	.	.
COc1ccc(C2=Nn3c(nnc3-c3ccccc3OC)SC2)cc1OC	-5.0%	15.6%	0.8%	-8.0%	-35.0%	-1.9%	.	.
